# HP1b binding inh: inhibitors of HP1-beta chromodomain binding to methylated histone tails. 390,000 compounds, 0.56% hits. P83916. AlphaScreen HP1-beta / biotin-H3K9me3 peptide binding. Potency, µM (top dose mostly 114 µM), inactives show top-dose activity change, negative = inhibition, most hits filed as inhibitors; note: nearly all actives have a fitted effect of over 70% in size
#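 Compound inhibition of the preformed complex between 50 nM HP1-beta and 50 nM biotinylated H3K9me3 peptide was read by AlphaScreen. Buffer was PBS pH 7.4 with 0.01% Tween-20. Incubations ran 30 min at room temperature, with 10 ug/mL donor/acceptor beads.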
# G9a block: G9a (human) methyltransferase inhibition; 350,000 compounds, 8.8% hits; G9a H3K9 monomethylation, AlphaScreen, 2 h; AID 504332; Potency, µM (highest dose often 102 µM), for inactives: top-dose activity, negative = inhibition, most hits filed as inhibitors; Q96KQ7; note: % is set by controls: 0 for no effect and ±100 for the full control effect; nearly all actives have a fitted effect of over 75% in size
#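 Chemiluminescent proximity detection of H3K9 monomethylation, read after 10 min bead incubation in the dark. Reaction: 20 nM G9a, 500 nM biotin-H3K9 peptide, 20 uM SAM cofactor, 2 h, room temperature, following 15 min enzyme-compound preincubation.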
# Sfp inh: Sfp phosphopantetheinyl transferase inhibition; Q9F4F7; Biochemical Sfp PPTase activity, qHTS; Potency, µM, inactives show largest response in the series, negative = inhibition, actives largely listed as inhibitors; 310,000 compounds, 3.5% hits;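 note: the enzyme is Sfp with the accession as filed and its product quenches rhodamine fluorescence; 0% = enzyme reaction without inhibitor and -100% = no enzyme wells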
#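 Fluorescence-quenching assay with 15 nM Sfp, 5 uM rhodamine-CoA and 12.5 uM BHQ-2-labelled ybbR peptide in pH 7.6 Hepes/MgCl2 buffer. Enzyme was pre-incubated with compound for 15 min at room temperature. Rate was taken from the 30-min fluorescence change (525/598 nm).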
# BAZ2B inh: BAZ2B (human) inhibition; Q9UIF8; AlphaScreen BAZ2B-H3K14Ac peptide displacement; Potency, µM (highest dose often 114 µM), inactives show at the highest dose activity change, negative = inhibition, most hits filed as inhibitors; 360,000 compounds, 4.4% hits; note: % is set by controls: 0 for no effect and ±100 for the full control effect; nearly all actives have a fitted effect of over 60% in size
#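 AlphaScreen displacement of biotin-H3(5-23)K14Ac peptide (50 nM final) from BAZ2B (50 nM final) in PBS pH 7.4, 0.01% Tween-20; complex preformed 30 min RT, then compounds (top 110 uM) 30 min RT, beads 20 min dark.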
# PLK1 PBD inh: inhibitors of human PLK1 polo-box domain binding. AID 720504. Plk1 PBD binding of FITC phosphopeptide, fluorescence polarization. 360,000 compounds, 2.8% hits. P53350. Potency, µM, for inactives: max response, negative = inhibition, hits mostly inhibitors; note: series mostly up to about 57 µM; % is set by controls: 0 for no effect and ±100 for the full control effect; nearly all actives have a fitted effect of over 65% in size
# JMJD2A Tudor inh: inhibitors of human JMJD2A Tudor domain. 390,000 compounds, 4.4% hits. Potency, µM (highest dose often 114 µM), without a hit: at the top dose activity change, negative = inhibition, actives largely listed as inhibitors. AlphaScreen JMJD2A-Tudor / H3K4me3 peptide binding; note: % is set by controls: 0 for no effect and ±100 for the full control effect; nearly all actives have a fitted effect of over 50% in size
# Target sequence (O75164 whole entry, looked up, the tested form may be a part): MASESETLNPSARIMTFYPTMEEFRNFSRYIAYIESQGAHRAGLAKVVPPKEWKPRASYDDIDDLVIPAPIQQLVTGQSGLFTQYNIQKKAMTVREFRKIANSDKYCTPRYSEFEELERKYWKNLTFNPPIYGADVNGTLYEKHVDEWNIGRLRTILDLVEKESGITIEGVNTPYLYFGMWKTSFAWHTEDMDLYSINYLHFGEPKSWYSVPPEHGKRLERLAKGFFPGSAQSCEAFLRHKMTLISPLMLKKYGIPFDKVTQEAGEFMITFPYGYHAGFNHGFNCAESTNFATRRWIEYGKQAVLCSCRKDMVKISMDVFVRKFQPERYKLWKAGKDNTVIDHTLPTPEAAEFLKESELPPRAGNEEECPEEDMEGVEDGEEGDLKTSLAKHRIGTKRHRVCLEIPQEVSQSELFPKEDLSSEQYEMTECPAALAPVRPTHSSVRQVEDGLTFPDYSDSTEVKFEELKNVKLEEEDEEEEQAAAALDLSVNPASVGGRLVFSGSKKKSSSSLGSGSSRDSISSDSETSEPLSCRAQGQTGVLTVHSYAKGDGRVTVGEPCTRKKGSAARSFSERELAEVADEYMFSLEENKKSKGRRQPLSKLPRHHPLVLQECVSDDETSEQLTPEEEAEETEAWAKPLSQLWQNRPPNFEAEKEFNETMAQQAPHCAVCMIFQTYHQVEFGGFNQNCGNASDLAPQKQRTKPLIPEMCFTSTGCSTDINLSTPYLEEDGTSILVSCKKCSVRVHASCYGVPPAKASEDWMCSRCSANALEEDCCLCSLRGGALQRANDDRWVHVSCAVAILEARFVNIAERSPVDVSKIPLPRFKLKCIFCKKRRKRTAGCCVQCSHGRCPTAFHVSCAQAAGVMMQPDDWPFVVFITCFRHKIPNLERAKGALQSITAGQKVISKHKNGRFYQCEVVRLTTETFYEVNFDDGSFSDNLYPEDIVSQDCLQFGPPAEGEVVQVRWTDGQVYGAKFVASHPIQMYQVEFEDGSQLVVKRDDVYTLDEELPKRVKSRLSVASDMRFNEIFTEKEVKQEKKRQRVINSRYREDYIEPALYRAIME
# Active calls of the source: *; ? = inconclusive; nt = no result shown; [ ] = another dose, or the depositor's remark. Only some compounds are listed: those with a hit (about 12% of all), similar ones and a draw of the others. Calls come from the whole dose curve; as a rule, active = well fitted curve in the direction sought with a large enough effect; inconclusive = small, poorly fitted or top-dose-only effect, or another doubt; inactive = no such curve, though single readings can be large; an effect the other way counts as inactive or inconclusive. Potency is the fitted concentration of half-maximal effect.
SMILES,HP1b binding inh,G9a block,Sfp inh,BAZ2B inh,PLK1 PBD inh,JMJD2A Tudor inh
NC(=O)C1CCN(C(=O)Cn2c(-c3cccs3)cc3ccccc32)CC1,13%,12%[59 µM],nt,-2%,nt,-1%
CCC(C)[C@H](NC(=O)NCc1ccc(S(N)(=O)=O)cc1)C(=O)O (stereo partly specified),26%,-3%,9%,0%,-3%,-3%
CCOC(=O)c1ccc(Nc2nc(N)c3cc(OC)c(OC)cc3n2)cc1,50%,-26%[59 µM],79µM*,-5%,-3%,-9%
COc1ccc(NC(=O)/C=N/O)cc1,-11%,-9%,6%,-12%,-16%,-7%
Cc1c(C(=O)O)sc2nc(/C=C/c3cccc(F)c3)[nH]c(=O)c12,43%,3%,9%,?,-6%,-3%
C#CCOCCOCCOCCNc1nc(OC)nc(N2CCN(C(=O)[C@H](CCC(=O)O)n3cc(C(N)CO)nn3)CC2)n1 (stereo partly specified),-12%,-6%[2.33 µM],nt,79µM*,7%,79µM*
O=C(CC(NC(=O)OCc1ccccc1)c1nn[nH]n1)OCc1ccccc1 (stereo unspecified),nt,nt,nt,nt,-8%,nt
O=C(N/N=C/c1ccccn1)c1ccncc1,29%,?,20µM*,16µM*,-15%,?
COc1ccccc1-c1nccc(Nc2ccc(F)cc2)n1,nt,5%[0.501 µM],1%,nt,nt,nt
O=C(COc1ccc([N+](=O)[O-])cc1)Nc1cc(S(=O)(=O)N2CCCCC2)ccc1N1CCCCC1,-16%,1.8µM*,nt,-38%,-10%,20µM*
CCn1nnc(NC(=O)c2cccnc2)n1,-18%,40µM*,-28%,-30%,?,-5%
CCOC(=O)N1CCc2c(sc3c2c(=O)n(Cc2ccccc2)c(=O)n3CC(=O)Nc2ccc(C)cc2C)C1,34%,17%[59 µM],nt,-35%,nt,-5%
O=C(N/C(=C/c1ccco1)C(=O)N1CCCC1)c1cccs1,18%,-5%[2.33 µM],32µM*,?,-5%,-5%
COC(=O)C1=C(C(=O)OC)[C@@H]2N(Cc3ccccc3)c3ccccc3[C@@]23C[C@@H](C(=O)OC)N(S(=O)(=O)c2ccc(Br)cc2)C3=N1,nt,nt,0%,nt,nt,nt
COc1ccc(NS(=O)(=O)c2ccc(N3CC(O)=C(c4ccccc4)C3=N)cc2)cc1,25%,21%[59 µM],19%,-16%,-7%,-6%
COC(=O)c1c(NC(=O)CCCOc2ccc(C)cc2)sc2c1C(C(=O)OC)CC2 (stereo unspecified),?,1.1µM*,nt,?,nt,-23%
CCCc1cc(=O)[nH]c(Nc2ccccc2O)n1,36%,-7%[59 µM],nt,-5%,nt,-1%
COc1cc(C(=O)N(Cc2ccccn2)CC2CCCO2)cc(OC)c1OC (stereo unspecified),-17%,-39%[12.7 µM],1%,56µM*,-7%,18µM*
O=C1C2CCCN2C(=S)N1C1CCCCC1 (stereo unspecified),-5%,22%,8%,-34%,0%,-17%
O=C(Cn1c(-c2ccccc2)c[n+]2ccsc12)c1ccccc1,25%,?,-2%,-14%,-9%,-7%
O=C(CN1C(=O)c2ccc([N+](=O)[O-])cc2C1=O)Nc1nccs1,12%,50µM*,-27%,-32%,-8%,-14%
COc1ccc(NC2SC(=O)N(CC(=O)O)C2=O)cc1 (stereo unspecified),8%,40µM*,-6%,-28%,-22%,79µM*
CC1CCN(S(=O)(=O)c2ccc3ncn(CC(=O)N(C)Cc4ccccc4)c(=O)c3c2)CC1,-11%,7%,12%,8%[57.1 µM],-25%,-23%[11.4 µM]
N#CCOC(=O)c1sccc1-n1cccc1,5%,5%[59 µM],18%,-6%,-1%,-8%
Cc1ccccc1C(=O)N(Cc1nc2ccccc2c(=O)[nH]1)C1CCCC1,27%,-1%,8%,-22%,4%,-12%
SMILES,HP1b binding inh,G9a block,Sfp inh,BAZ2B inh,PLK1 PBD inh,JMJD2A Tudor inh
O=C1Nc2ccccc2C1=Nc1ccc2[nH]c3ccccc3c2c1,?,nt,nt,nt,-2%,35µM*
CC(NS(C)(=O)=O)C(c1cccs1)N1CCN(Cc2ccccc2)CC1 (stereo unspecified),26%,-17%[59 µM],14%,10%,-6%,-22%
CC1(C)C(O)C=C[C@@]2(C)C1CC(=O)O[C@@]1(C)C3=CC(=O)OC(c4ccoc4)[C@]3(C)CCC21 (stereo partly specified),nt,-17%[2.33 µM],-5%,nt,nt,nt
O=c1[nH]c2cc3c(cc2cc1CN(Cc1cccnc1)C(=S)NCc1ccco1)OCCO3,-24%,40µM*,5µM*,-34%,-12%,-32%
COc1ccc(-c2ccc3c(n2)CCCN3C[C@H](O)CN2CCCc3nc(-c4ccc(Br)cc4)ccc32)cc1,nt,nt,-7%,nt,nt,nt
CCN1C(=O)c2cccc3c(N)ccc(c23)C1=O,58%,50µM*,-14%,3%,3µM*,3%
O=S(=O)(Nc1nccs1)c1cnc(Cl)c(Br)c1,22%,4%[59 µM],50µM*,0%,1%,-16%
Cc1cc(Nc2ccc(N3CCC(C)CC3)cc2)n2ncnc2n1,1%,-50%[12.7 µM],-5%,56µM*,-5%,?
COc1nc(-c2ccccc2)cc(-c2ccc(OC)c(OC)c2)n1,99%,-49%[2.33 µM],?,21%,1%,28%
CN(C(=O)CSc1nc2ccc(NC(=O)COc3ccccc3Cl)cc2s1)c1ccccc1,38%,-21%[59 µM],nt,0%,nt,-3%
COc1ccc(NC(=O)/C(Cl)=C(/Cl)S(=O)Cc2ccc(Cl)cc2)cn1 (stereo unspecified),50%,11µM*,11µM*,-15%,1.3µM*,-28%
CC(=O)N1CCN(C(=O)CSc2nc3c(cnn3-c3ccccc3)c(=O)[nH]2)CC1,28%,-38%,12%,-7%,-4%,8%
COc1ccc2nc(NC(=O)C3CC(=O)N(c4ccc5c(c4)OCCO5)C3)sc2c1 (stereo unspecified),0%,40µM*,nt,-11%,-11%,-32%
CC1(C)Cc2c(C#N)c(N3CCN(C(=O)c4ccccc4)CC3)nc(-c3ccco3)c2CS1,-1%,14µM*,20µM*,50µM*,?,-34%
CCc1nn2cc(C(=O)c3ccccc3O)cnc2c1-c1ccc(F)cc1,-14%,?,2%,?,-2%,?
Cc1ccc(S(=O)(=O)NC(C(=O)N2CCOCCOCCOCC2)C(C)C)cc1 (stereo unspecified),10%,28%,11%,3%,-3%,-2%
O=C(COC(=O)c1ccccc1Br)NC1CCCC1,21%,40µM*,1%,-14%,-3%,3%
CCCC1Nc2ccc(C(=O)O)cc2C2C=CCC12 (stereo unspecified),-17%,?,?,45µM*,?,56µM*
COc1ccc2c(c1)C1C=CCC1C(c1cc3c(cc1Br)OCO3)N2 (stereo unspecified),-44%,40µM*,-21%,35µM*,-7%,22µM*

# Bioassay records (PubChem BioAssay)
